Source: the supplement of paper PMC10849652
The full data set covers some 8,800 targets. This sample favours those with a hit. About 0.5% of all pairs of compound and target were hits. A number with no mark means an inactive call.

Tests used:
Assay in all cases: log2 fold change, soluble protein after heating vs DMSO (PISA); higher = thermal stabilisation; K562 lysate, 10 uM; active = over 0.2 and 3.5 SD of the protein, either way, in both replicates (recomputed)
[1] = compound: CCCS(=O)(=O)Nc1ccc(F)c(C(=O)c2c[nH]c3ncc(-c4ccc(Cl)cc4)cc23)c1F [vemurafenib]
Outline: (§1)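 Values give the log-two fold change in thermal stability against solvent controls, from duplicates. Crude K562 extract at 1 mg/mL protein, made by dounce homogenisation in PBS pH 7.4 with 1 mM MgCl2, was treated with 10 μM compound for 30 min. After 3 min heating across 48°C-58°C, aliquots were pooled, adjusted to 0.5% NP-40 at 4°C and centrifuged at 21,000xg for 90 min. The supernatant was measured by TMTpro 16plex LC-MS/MS with channel sums equalised.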

[2] = compound: CCCS(=O)(=O)Nc1ccc(F)c(C(=O)c2c[nH]c3ncc(Cl)cc23)c1F
Outline: as §1

[3] = compound: CCN(CCCOc1ccc2c(Nc3cc(CC(=O)Nc4cccc(F)c4)[nH]n3)ncnc2c1)CCOP(=O)(O)O [barasertib]
Outline: as §1

[4] = compound: CC[C@@H]1C(=O)N(C)c2cnc(Nc3ccc(C(=O)NC4CCN(C)CC4)cc3OC)nc2N1C1CCCC1
Outline: as §1

[5] = compound: CC[C@@H]1C(=O)N(C)c2cnc(Nc3ccc(C(=O)N[C@H]4CC[C@H](N5CCN(CC6CC6)CC5)CC4)cc3OC)nc2N1C(C)C [volasertib]
Outline: as §1

[6] = compound: CCn1c(C(=O)N(C2CC2)C2CC2)cc2c3c(ncn3C)c(Nc3cc(C)n(C)n3)nc21
Outline: as §1

[7] = compound: CCn1cc(-c2ccnc3[nH]c(-c4cccc(CN(C)C)c4)cc23)c(-c2ccc(NC(=O)N(C)C)cc2)n1
Outline: as §1

[8] = compound: CN1CCC(CNc2ccc3ncc(-c4cccc(OC(F)(F)F)c4)n3n2)CC1
Outline: as §1

[9] = compound: CN1CCN(CCOc2cc(OC3CCOCC3)c3c(Nc4c(Cl)ccc5c4OCO5)ncnc3c2)CC1 [saracatinib]
Outline: as §1

[10] = compound: CN1CCN(c2nc(C3=C(c4c[nH]c5ccccc45)C(=O)NC3=O)c3ccccc3n2)CC1 [sotrastaurin]
Outline: as §1

UniProt P27824, sequence (P27824 whole entry, looked up): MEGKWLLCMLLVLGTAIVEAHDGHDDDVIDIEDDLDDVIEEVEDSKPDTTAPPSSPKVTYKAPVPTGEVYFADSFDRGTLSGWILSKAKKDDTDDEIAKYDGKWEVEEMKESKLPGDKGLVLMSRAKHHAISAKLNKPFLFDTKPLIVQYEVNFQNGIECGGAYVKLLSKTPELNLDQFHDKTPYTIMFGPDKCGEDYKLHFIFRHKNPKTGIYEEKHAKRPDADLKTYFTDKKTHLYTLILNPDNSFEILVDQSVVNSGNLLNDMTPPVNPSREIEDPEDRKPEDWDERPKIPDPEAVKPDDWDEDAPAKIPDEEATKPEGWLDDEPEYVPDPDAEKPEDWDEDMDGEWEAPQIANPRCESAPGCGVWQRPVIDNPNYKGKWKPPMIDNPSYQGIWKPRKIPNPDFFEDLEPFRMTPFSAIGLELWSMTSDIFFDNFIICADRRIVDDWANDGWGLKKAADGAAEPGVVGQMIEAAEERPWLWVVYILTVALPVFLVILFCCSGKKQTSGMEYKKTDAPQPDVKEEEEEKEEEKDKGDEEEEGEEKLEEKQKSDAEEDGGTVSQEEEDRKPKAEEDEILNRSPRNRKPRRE
UniProt Q13555, sequence (Q13555 whole entry, looked up): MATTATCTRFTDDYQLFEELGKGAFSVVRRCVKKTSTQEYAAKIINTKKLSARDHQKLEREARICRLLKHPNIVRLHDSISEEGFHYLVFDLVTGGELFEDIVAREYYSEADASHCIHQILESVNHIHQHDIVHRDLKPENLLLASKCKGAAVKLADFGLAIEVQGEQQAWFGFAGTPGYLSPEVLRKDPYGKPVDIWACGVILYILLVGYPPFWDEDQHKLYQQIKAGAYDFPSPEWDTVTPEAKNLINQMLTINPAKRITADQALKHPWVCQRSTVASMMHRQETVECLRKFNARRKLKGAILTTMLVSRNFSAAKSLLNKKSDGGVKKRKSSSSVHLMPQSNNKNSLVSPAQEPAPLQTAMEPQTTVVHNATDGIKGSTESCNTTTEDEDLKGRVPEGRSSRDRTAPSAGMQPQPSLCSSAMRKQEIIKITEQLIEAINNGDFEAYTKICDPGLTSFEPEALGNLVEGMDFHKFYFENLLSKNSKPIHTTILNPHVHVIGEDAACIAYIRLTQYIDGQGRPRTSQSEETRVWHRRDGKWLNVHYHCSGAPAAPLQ
UniProt P55212, sequence (P55212 whole entry, looked up): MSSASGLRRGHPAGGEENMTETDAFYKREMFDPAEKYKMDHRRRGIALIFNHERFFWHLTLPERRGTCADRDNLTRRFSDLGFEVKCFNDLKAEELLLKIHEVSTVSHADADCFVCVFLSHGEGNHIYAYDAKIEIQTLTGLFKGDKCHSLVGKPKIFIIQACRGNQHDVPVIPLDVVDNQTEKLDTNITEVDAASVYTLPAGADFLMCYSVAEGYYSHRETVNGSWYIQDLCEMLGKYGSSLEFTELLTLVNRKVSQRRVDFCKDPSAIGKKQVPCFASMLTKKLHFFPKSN
UniProt Q13042, sequence (Q13042 whole entry, looked up): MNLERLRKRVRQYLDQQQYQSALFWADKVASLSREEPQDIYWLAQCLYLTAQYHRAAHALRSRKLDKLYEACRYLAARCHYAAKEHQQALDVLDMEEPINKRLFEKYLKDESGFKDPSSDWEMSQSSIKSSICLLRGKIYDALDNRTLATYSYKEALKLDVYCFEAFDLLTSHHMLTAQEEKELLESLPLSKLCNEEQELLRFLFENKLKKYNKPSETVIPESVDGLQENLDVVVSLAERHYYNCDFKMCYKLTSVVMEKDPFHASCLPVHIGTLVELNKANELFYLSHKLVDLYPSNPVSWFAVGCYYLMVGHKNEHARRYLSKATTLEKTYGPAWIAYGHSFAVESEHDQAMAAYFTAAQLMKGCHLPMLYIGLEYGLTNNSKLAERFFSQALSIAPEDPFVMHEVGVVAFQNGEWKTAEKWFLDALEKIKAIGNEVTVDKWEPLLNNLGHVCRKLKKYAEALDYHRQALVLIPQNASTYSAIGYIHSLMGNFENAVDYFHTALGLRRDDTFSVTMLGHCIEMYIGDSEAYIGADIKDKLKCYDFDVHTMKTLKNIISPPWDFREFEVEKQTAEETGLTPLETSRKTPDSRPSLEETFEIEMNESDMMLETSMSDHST
UniProt Q00536, sequence (Q00536 whole entry, looked up): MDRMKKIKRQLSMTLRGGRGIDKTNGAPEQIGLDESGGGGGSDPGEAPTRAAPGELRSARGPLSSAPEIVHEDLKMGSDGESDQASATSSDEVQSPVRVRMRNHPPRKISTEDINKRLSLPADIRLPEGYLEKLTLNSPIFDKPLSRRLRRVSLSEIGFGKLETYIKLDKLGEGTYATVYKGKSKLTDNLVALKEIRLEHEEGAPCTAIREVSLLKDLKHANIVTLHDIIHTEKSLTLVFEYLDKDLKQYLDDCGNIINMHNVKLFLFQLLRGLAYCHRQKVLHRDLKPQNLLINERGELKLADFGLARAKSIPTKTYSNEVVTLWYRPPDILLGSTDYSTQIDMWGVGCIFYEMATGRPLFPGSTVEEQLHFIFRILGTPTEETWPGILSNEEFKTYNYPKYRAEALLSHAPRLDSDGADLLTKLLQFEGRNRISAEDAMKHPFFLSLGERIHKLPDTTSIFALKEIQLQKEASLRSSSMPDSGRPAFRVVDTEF
UniProt O43861, sequence (O43861 whole entry, looked up): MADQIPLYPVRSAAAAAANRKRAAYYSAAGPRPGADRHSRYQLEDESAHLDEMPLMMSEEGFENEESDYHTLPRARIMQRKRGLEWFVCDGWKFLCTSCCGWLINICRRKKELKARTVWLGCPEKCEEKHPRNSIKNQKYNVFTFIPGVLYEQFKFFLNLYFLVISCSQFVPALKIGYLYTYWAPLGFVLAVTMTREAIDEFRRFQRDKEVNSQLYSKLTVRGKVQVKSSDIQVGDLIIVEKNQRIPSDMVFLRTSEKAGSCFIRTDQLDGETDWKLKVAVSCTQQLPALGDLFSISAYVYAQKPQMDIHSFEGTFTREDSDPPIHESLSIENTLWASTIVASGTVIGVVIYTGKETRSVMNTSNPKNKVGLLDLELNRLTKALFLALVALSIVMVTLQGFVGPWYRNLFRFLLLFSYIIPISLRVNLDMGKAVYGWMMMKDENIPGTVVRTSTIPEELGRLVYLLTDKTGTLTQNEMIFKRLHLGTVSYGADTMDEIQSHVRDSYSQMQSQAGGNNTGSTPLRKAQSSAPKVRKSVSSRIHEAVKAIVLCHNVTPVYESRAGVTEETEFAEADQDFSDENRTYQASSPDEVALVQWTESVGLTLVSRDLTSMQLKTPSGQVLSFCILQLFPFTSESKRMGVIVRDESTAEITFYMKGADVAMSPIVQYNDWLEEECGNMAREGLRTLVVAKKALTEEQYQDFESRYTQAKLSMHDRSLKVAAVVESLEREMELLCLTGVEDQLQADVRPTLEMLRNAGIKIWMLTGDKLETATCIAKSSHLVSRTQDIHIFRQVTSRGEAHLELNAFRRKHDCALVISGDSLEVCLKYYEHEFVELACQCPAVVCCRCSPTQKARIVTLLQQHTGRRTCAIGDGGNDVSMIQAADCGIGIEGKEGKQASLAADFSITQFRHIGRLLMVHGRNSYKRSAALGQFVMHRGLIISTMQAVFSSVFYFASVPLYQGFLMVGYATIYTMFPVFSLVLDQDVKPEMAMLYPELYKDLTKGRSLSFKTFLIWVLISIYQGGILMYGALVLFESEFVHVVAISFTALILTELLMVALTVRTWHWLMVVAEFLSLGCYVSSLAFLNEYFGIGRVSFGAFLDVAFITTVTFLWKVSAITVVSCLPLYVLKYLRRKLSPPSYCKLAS
UniProt Q8NBU5, sequence (Q8NBU5 whole entry, looked up): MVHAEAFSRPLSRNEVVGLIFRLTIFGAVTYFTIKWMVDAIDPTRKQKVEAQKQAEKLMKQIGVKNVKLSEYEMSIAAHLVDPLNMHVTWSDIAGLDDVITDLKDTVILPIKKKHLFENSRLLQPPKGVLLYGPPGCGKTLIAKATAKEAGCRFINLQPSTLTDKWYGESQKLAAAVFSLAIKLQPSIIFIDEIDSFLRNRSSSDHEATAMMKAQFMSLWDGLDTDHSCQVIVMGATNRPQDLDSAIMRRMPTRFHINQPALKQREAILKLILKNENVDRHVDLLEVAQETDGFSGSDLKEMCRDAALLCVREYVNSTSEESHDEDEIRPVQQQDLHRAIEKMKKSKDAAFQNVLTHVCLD
UniProt P22676, sequence (P22676 whole entry, looked up): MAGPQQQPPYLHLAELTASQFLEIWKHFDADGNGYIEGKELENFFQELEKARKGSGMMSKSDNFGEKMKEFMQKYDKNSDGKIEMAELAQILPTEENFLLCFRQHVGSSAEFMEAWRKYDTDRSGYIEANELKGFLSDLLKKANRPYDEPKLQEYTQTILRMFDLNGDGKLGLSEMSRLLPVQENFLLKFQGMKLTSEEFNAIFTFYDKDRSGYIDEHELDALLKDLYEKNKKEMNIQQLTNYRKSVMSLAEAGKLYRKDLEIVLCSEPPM
UniProt O60508, sequence (O60508 whole entry, looked up): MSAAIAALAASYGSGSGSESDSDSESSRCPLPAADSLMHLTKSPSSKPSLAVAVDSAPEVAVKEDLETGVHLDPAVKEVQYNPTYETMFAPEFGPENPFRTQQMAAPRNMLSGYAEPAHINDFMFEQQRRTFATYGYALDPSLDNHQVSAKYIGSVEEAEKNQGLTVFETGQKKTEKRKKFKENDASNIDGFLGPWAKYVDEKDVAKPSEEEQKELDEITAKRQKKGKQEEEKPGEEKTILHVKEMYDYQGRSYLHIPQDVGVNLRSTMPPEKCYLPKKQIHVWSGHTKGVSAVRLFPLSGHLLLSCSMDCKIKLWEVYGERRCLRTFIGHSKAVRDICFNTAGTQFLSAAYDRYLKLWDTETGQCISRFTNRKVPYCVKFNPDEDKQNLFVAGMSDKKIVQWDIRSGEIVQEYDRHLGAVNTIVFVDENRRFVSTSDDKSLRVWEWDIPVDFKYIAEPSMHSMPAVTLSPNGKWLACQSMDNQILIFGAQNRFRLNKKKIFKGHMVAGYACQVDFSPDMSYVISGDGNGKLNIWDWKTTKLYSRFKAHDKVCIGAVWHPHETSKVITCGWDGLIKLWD

Target | log2 fold change [1] | log2 fold change [2] | log2 fold change [3] | log2 fold change [4] | log2 fold change [5] | log2 fold change [6] | log2 fold change [7] | log2 fold change [8] | log2 fold change [9] | log2 fold change [10]
ATRIP (UniProt Q8WXE1) | 0.174 | 0.002 | -0.036 | -0.281 (active) | -0.06 | -0.013 | 0.031 | -0.001 | 0.048 | 0.002
C1orf112 (UniProt Q9NSG2) | 0 | 0.006 | -0.04 | -0.065 | 0.034 | 0.037 | 0.171 | -0.059 | 0.065 | 0.025
CDS2 (UniProt O95674) | 0.09 | 0.041 | 0.027 | 0.026 | 0.005 | -0.006 | 0.015 | 0.004 | -0.053 | 0.037
BPHL (UniProt Q86WA6) | -0.13 | 0.013 | 0.058 | 0.015 | 0 | 0.069 | 0.063 | 0 | -0.058 | 0.084
ATP2B4 (UniProt P23634) | 0.002 | -0.002 | 0.026 | -0.027 | -0.004 | -0.019 | -0.185 | 0.145 | 0.024 | 0.009
BNIP1 (UniProt Q12981) | 0.024 | 0 | 0.057 | -0.032 | -0.054 | -0.013 | 0.287 (active) | -0.204 | 0.032 | 0.006
CAMK2G isoform 8 (UniProt Q13555) | 0.067 | -0.03 | 0.058 | 0.102 | -0.033 | -0.079 | -0.001 | 0.022 | 0.086 | 0.345 (active)
CCDC85B (UniProt Q15834) | -0.317 | 0.04 | -0.047 | 0.086 | 0.345 | 0.007 | 0.126 | -0.01 | 0.163 | -0.035
CHCHD7 isoform 4 (UniProt Q9BUK0) | 0.026 | 0.06 | -0.026 | 0.073 | -0.064 | 0.021 | -0.71 (active) | 0.155 | -0.021 | 0.077
CDK16 isoform 2 (UniProt Q00536) | 0.03 | 0.075 | 0.007 | -0.006 | -0.175 | -0.03 | -0.027 | 0.083 | 0.03 | 0.236
ATG4B (UniProt Q9Y4P1) | 0.036 | 0.04 | 0.047 | 0.012 | -0.05 | 0.008 | 0.148 | -0.105 | 0.043 | 0.039
ATXN2 (UniProt Q99700) | 0.007 | -0.004 | 0.012 | 0.057 | 0.001 | 0.022 | 0.005 | -0.03 | -0.014 | 0.052
CCDC51 (UniProt Q96ER9) | 0.001 | -0.008 | 0.027 | -0.005 | 0.002 | -0.009 | 0.262 (active) | -0.422 (active) | -0.034 | -0.072
CCNYL1 (UniProt Q8N7R7) | -0.072 | 0.003 | -0.046 | 0.031 | -0.046 | 0.012 | -0.188 | 0.269 | 0.051 | 0.034
CCNC (UniProt P24863) | 0.22 | 0.046 | -0.026 | -0.017 | -0.079 | 0.029 | -0.211 | 0.135 | -0.001 | -0.062
CBX5 (UniProt P45973) | 0.028 | 0.026 | -0.025 | 0.018 | 0.016 | -0.073 | -0.215 (active) | 0.066 | 0.001 | 0.016
ATG13 isoform 2 (UniProt O75143) | -0.05 | 0.042 | 0.024 | 0.036 | 0.007 | 0.015 | -0.281 (active) | 0.077 | 0.005 | 0.053

Target | log2 fold change [1] | log2 fold change [2] | log2 fold change [3] | log2 fold change [4] | log2 fold change [5] | log2 fold change [6] | log2 fold change [7] | log2 fold change [8] | log2 fold change [9] | log2 fold change [10]
CARS isoform 3 (UniProt P49589) | 0.011 | 0.004 | -0.032 | -0.01 | -0.052 | 0.02 | 0.004 | -0.029 | 0.005 | 0.041
CHAC2 (UniProt Q8WUX2) | -0.028 | -0.004 | -0.006 | -0.044 | 0.006 | 0.02 | 0.649 (active) | -0.154 | -0.018 | -0.031
ATP9B (UniProt O43861) | -0.046 | 0.02 | -0.024 | -0.081 | -0.051 | -0.015 | -0.07 | 0.189 | 0.046 | -0.071
CDKN1C (UniProt P49918) | -0.275 | -0.003 | -0.041 | 0.027 | -0.066 | 0.019 | 0.073 | 0.03 | -0.14 | -0.054
CDC16 (UniProt Q13042) | -0.042 | 0.001 | -0.018 | -0.074 | -0.063 | 0.043 | 0.046 | -0.041 | -0.005 | 0.02
CANX isoform 2 (UniProt P27824) | 0.015 | -0.012 | -0.015 | 0.061 | 0.033 | -0.014 | -0.074 | 0.034 | 0.001 | 0.036
CALB2 (UniProt P22676) | 0.064 | 0.046 | 0.375 (active) | -0.036 | 0.017 | 0.023 | -0.065 | 0.066 | -0.008 | -0.061
CDC40 (UniProt O60508) | 0.01 | 0.013 | -0.016 | -0.105 | -0.001 | 0.034 | -0.006 | 0.046 | -0.056 | -0.049
CAMLG (UniProt P49069) | -0.027 | 0 | -0.021 | 0.026 | 0.002 | -0.089 | 0.257 (active) | -0.04 | -0.026 | -0.002
CASP6 (UniProt P55212) | 0.006 | -0.012 | -0.071 | 0.018 | -0.017 | 0.025 | 0.242 | 0.013 | -0.004 | -0.016
CCDC186 (UniProt Q7Z3E2) | -0.007 | 0.069 | -0.029 | 0.069 | 0.031 | 0.019 | 0.332 (active) | -0.033 | -0.003 | -0.054
ATAD1 (UniProt Q8NBU5) | 0.052 | -0.072 | -0.008 | 0.024 | -0.018 | -0.041 | -0.04 | -0.03 | -0.031 | 0.06
CHCHD1 (UniProt Q96BP2) | 0.157 | -0.025 | -0.002 | 0.028 | -0.001 | -0.075 | 1.08 (active) | -0.338 | 0.032 | 0.16
BRD2 isoform 2 (UniProt P25440) | 0.033 | -0.153 | -0.053 | 0.548 (active) | 0.369 | 0.042 | 0.617 (active) | -0.066 | -0.047 | -0.1
CEP128 (UniProt Q6ZU80) | -0.025 | – | 0.124 | -0.132 | – | 0.375 | -1.27 (active) | 0.369 | 0.07 | –
C3orf33 (UniProt Q6P1S2) | 0.295 | -0.043 | -0.04 | – | 0.063 | -0.056 | -0.823 (active) | 0.216 | 0.045 | 0.047
